# Results reported in ChEMBL document CHEMBL4513216, “Probing the Open Global Health Chemical Diversity Library for Multistage-Active Starting Points for Next-Generation Antimalarials” (ACS Infect Dis, 2020).
# The campaign covered roughly 68,000 compounds. About 2,700 (4%) showed an effect of 50% or more. The sample holds strong results, similar compounds and a random draw of the others, so the mix is not that of the screen.
# Test system: Plasmodium berghei
# Experiment: Screen against P. berghei liver stage (PbLuc), transformed with Luciferase, at 2uM
# Format: functional, HepG2
# Settings: tested at 2 uM
row,Structure (SMILES),INHIBITION [%]
1,CC(C)CNC(=O)c1cn(C(C)C)cc2c(=O)[nH]nc1-2,55.52
2,O=S(=O)(c1ccc(Cl)s1)N1CCCn2ncnc21,-49.84
3,O=C(NCc1ccccn1)[C@@]12CCO[C@@H]1CCN(c1ncccn1)C2,-20.87
4,Cc1nnc(CN(Cc2ccc(Cl)c(Cl)c2)C(C)C)o1,55.36
5,Nc1ccc(C(=O)N2CCC(Oc3cccc(C(F)(F)F)c3)CC2)cn1,17.2
6,CCc1cnc(CN(C(C)=O)C2CCN(CCN3CCCCC3)C2)o1 (stereo not drawn),56.02
7,COC[C@]1(O)CCN(C(=O)c2ccc(CN(C)C)o2)CC1(C)C,8.88
8,CC(C)c1cc(C(=O)NCC2CCCN(C(C)C)C2)n(C)n1 (stereo not drawn),48.04
9,COC(=O)C(C)N1CCCc2cc(OC)ccc2C1 (stereo not drawn),58.69
10,O=S(=O)(Cc1cccc(Cl)c1)CC(O)Cn1cccn1 (stereo not drawn),-17.17
11,COc1ccccc1-c1ccccc1CC1(C(=O)O)CCNCC1,-18.15
12,CSCCCN1C(=O)CC[C@H]2CN(Cc3ncc[nH]3)CC[C@H]21,27.5
13,O=C1N(CCCc2ccccc2)CCCC12CCN(C(CO)CO)C2 (stereo not drawn),7.13
14,Cc1n[nH]cc1CNC1CCN(c2cccc(C(F)(F)F)c2)CC1,78.72
15,N#Cc1c(N2CCN(CC3CCOC3)CC2)nc2ccccn12 (stereo not drawn),83.18
16,CCCN1CCN(Cc2cccc(OC(C)C)c2)[C@H]2CS(=O)(=O)C[C@H]21,5.86
17,CN(Cc1cncnc1)[C@@H]1CN(C(=O)c2ccco2)[C@@H]2CCCO[C@H]12,8.17
18,COc1ccccc1CC(=O)N1CCC(NCc2c[nH]nc2C)CC1,-14.17
19,CCc1nsc(N2CCCN(C(=O)COc3ccccc3)CC2)n1,-26.86
20,CC(C)(CNc1ccccc1S(=O)(=O)C(F)F)N1CCOCC1,-64.31
21,Cc1cc(CN2CCC(CNS(=O)(=O)c3ccc(Br)s3)CC2)c(C)o1,23.96
22,CN(C)[C@H]1CCCCN(C(=O)c2cccc(-c3cccc(F)c3)c2)C1,36.79

row,Structure (SMILES),INHIBITION [%]
1,O=C(NCCCn1ccnc1)N1CCCC1c1ccncc1 (stereo not drawn),-1.27
2,Cc1nnc(SC2CCN(c3sccc3C#N)C2=O)[nH]1 (stereo not drawn),6
3,O[C@@H]1C[C@@H](c2nc(-c3ccc(OC(F)(F)F)cc3)no2)N(CC2CC2)C1,13.92
4,CCS(=O)(=O)c1ccc2oc([C@H]3CCN(Cc4ccccn4)C3)nc2c1,30.4
5,CC(C)c1nn(CC(=O)N2CCCC2)c(=O)c2c1cnn2C(C)(C)C,-10.09
6,CC(C)c1nc(CN2CCCC(Cn3cncn3)C2)cs1 (stereo not drawn),5.52
7,Cc1nn(C)c(N(C)C)c1CNCc1ccc(Cn2cccn2)cc1,44.37
8,Cc1nnsc1CN(C)C(=O)CN1CC2(CCNCC2)OC1=O,-7.96
9,CCNC(c1cccnc1)c1ccc(F)cc1F (stereo not drawn),53.98
10,COCC1Cn2nnc(-c3cnn(C)c3)c2CN1Cc1ccco1 (stereo not drawn),14.97
11,O=C(N[C@@H]1CCN(c2nc3ccccc3o2)C[C@H]1O)c1cnccn1,26.3
12,C1CCC(CO[C@@H]2CC[C@H]3[C@H]2OCCN3CC2CCOCC2)C1,42.01
13,CC(C)Oc1ccc(C(=O)N2CCCC2c2cnn(C)c2)cn1 (stereo not drawn),15.13
14,CCOC(=O)CNC(=O)N1CCOC(Cc2ccc(OC)cc2)C1 (stereo not drawn),55.66
15,O=C(CC1CC1)N1C[C@@H]2CN(c3ccccc3)C(=O)[C@@H]2C1,28.2
16,c1ccc(C2CCCN(Cc3cc4n(n3)CCNC4)CC2)cc1 (stereo not drawn),9.57
17,CC(C)COCC1CN(Cc2ccoc2)Cc2ncn(C)c21 (stereo not drawn),-13.32
18,CC1CN(C)CCN1C(=O)c1ccn(-c2ccccc2)n1 (stereo not drawn),23.42
19,CCNC(c1ccc(C)cc1)c1cccnc1 (stereo not drawn),-41.21
20,CC(C)(C)CCN1CCN(c2snc(Cl)c2C#N)CC1,58.29
21,CN(CCCOc1ccc(F)cc1)Cc1nc2c(cnn2C)c(=O)[nH]1,-45.72
22,Cc1cnn(CCNCc2cccnc2)c1,0.9

row,Structure (SMILES),INHIBITION [%]
1,CNC(=O)c1ccc(C(=O)N2CCCC(n3cc(C)cn3)C2)cn1 (stereo not drawn),16.64
2,Cc1cc(C)n(C2CCCN(C(=O)CCNS(C)(=O)=O)C2)n1 (stereo not drawn),15.31
3,COCCO[C@@H]1CCN(C(=O)c2ccc[nH]2)[C@H]1Cc1cnn(C)c1,66.69
4,O=C(c1ccco1)N1CCOC2(COCCN(c3ncccn3)C2)C1 (stereo not drawn),36.06
5,Cc1ccc2oc([C@H]3CCN(Cc4ccccc4)C3)nc2c1,45.22
6,CCn1cc(NC(=O)NCc2ccc(CN3CCOCC3)cc2)cn1,17.39
7,O=C(NCC1OCCc2cn(CC3CCOCC3)nc21)c1ccncc1 (stereo not drawn),56.71
8,CN1CC(=O)N(c2cccc(F)c2)CC12CCN(S(=O)(=O)C1CC1)C2 (stereo not drawn),-12.36
9,O=C(NCCO)C1(Cc2ccccc2-c2ccncc2)CCOCC1,26.14
10,CN1CCS(=O)(=O)[C@@H]2CCN(C(=O)CC(C)(C)C)CC[C@@H]21,50.17
11,CCn1cc(Cl)c(C(=O)NCCCO)n1,12.84
12,Cc1ccc2[nH]c(C(=O)NCCCn3ccnn3)c(C)c2c1,22.39
13,O=C(NCC1CCOC1)c1csc(-c2ccc(Cl)cc2)n1 (stereo not drawn),5.09
14,O=C(c1ccccc1F)N1CCN(c2ccc(-n3cccc3)nn2)CC1,-17.9
15,O=C(CC1CC1)N1CCc2ncc(Cn3cncn3)n2CC1,31.73
16,CC(C)NC(=O)C1CCc2nnc(C(C)(C)C)n21 (stereo not drawn),12.84
17,COc1ccnc(N2CCN(CC(=O)N3CCC(C)CC3)CC2)n1,39.72
18,CCC1CN(Cc2nnc(C3CC3)o2)CCN1CCOC (stereo not drawn),66.64
19,CCc1nnc(CN2CCC(C3CCCCCN3C(C)=O)CC2)o1 (stereo not drawn),-5.58
20,CCC(CC)C(CNC(=O)Nc1cnn(CCOC)c1)N(C)C (stereo not drawn),66.11
21,CCn1c(CN2CCCC2)nnc1C1CCN(Cc2ccncc2)CC1,54.41
22,CS(=O)(=O)NCc1cnc2n1CCN(Cc1ccsc1)CC2,-75.39

row,Structure (SMILES),INHIBITION [%]
1,O=C1N(CC2CC2)CCC12CCN(c1ncccn1)CC2,8.37
2,CCC(C(=O)NC1CCCCC1)n1cccc(OC)c1=O (stereo not drawn),-6.88
3,CCn1ccnc1CN(C)c1nc(-c2ccc(Cl)cc2)nc2c1CNC2,5.28
4,CN(Cc1noc(C2CC2)n1)C1CCN(CCc2cccs2)C1 (stereo not drawn),30.88
5,CCCN1CCCC2(CCN(S(=O)(=O)N3CCC(OC)CC3)C2)C1=O (stereo not drawn),-46.38
6,COCCC1(C(=O)O)CCCN(Cc2cc3c(cc2C)OCO3)C1 (stereo not drawn),-48.91
7,CCc1nc(C(=O)N2CCN(CC)CC2)nn1-c1ccccc1Cl,13.24
8,CC(C)Oc1ncc(C(=O)N2CCC(N(C)C)CC2)cc1Cl,55.36
9,CC(C)C(=O)N(C)Cc1nc(N2CCCC2)ncc1-c1ccncc1,-6.41
10,Cc1nn(C)c(Cl)c1C1CCCN1C(=O)c1csnn1 (stereo not drawn),75.98
11,CS(=O)(=O)Cc1noc(CN2CCc3c(Cl)cccc3C2)n1,-6.67
12,Cc1cc(C)n(CC2CCCN2C(=O)c2c[nH]c3ncccc23)n1 (stereo not drawn),-1.56
13,CCN1CCCC1CN(Cc1ccon1)CC1CCN(CCOC)CC1 (stereo not drawn),55.66
14,COc1cc(CNCc2ccnc(N3CCCC3)c2)cc(OC)c1,-2.71
15,Cc1nn(CC(=O)O)c(C)c1NS(=O)(=O)c1cc2ccccc2s1,-38.97
16,CC(C)[C@@H]1CN(C(=O)NCc2ccco2)C[C@H]1NS(=O)(=O)N(C)C,28.95
17,COc1cccc(CN2CCCC(c3nn(C)c4nccnc34)C2)c1 (stereo not drawn),22.81
18,Cc1ccc(CN(CCCn2ccnc2)Cc2ccccc2O)s1,-43.99
19,CN(C)S(=O)(=O)N1CCCC(c2ccncn2)C1 (stereo not drawn),31.98
20,O=C1CCCN1CCCNCc1cc(O)c2cccc(F)c2n1,53.12
21,COc1ccccc1CC(=O)NC1CCCc2cn[nH]c21 (stereo not drawn),-1.29
22,CN(Cc1ccc(Cl)s1)C(=O)Cn1nc(-c2ccc(F)cc2)oc1=O,14.82

row,Structure (SMILES),INHIBITION [%]
1,CCOc1cc(CN(C)Cc2ccccc2)ccc1OC(F)F,-5.59
2,Cc1nc(NC(=O)CN2CCc3c(nc(C(C)C)n3C)C2)sc1C,-1.14
3,CN(C)CCCNC(=O)c1cnc(Cc2ccc(F)cc2)s1,-12.27
4,Cc1noc(C)c1CC(=O)N1CCCN(Cc2cscn2)CC1,25.74
5,O=C(NCCCc1nc(=O)[nH][nH]1)Nc1ccc(Cl)cc1,23.64
6,COCc1nnc(C(=O)N2CCCC(O)C2)o1 (stereo not drawn),30.88
7,Cc1cc(CN2CCCC(Cn3cncn3)C2)no1 (stereo not drawn),-50.13
8,Cc1csc(N2CCN(C(=O)c3c(C)oc(C)c3C)CC2)n1,58.52
9,O=C1CC[C@H]2[C@H](CCN2C(=O)N2CCCC2)N1Cc1ccncc1,-61.95
10,COCCNC(=O)C1CCCN(c2ccc3nncn3n2)C1 (stereo not drawn),-56.23
11,Cc1nc(CN(C)C2CCN(Cc3nc4ccccc4s3)C2)no1 (stereo not drawn),-75.02
12,CCN(C)C[C@@H]1CN(C(=O)c2cc(C(F)(F)F)n[nH]2)C[C@@H]1CO,51.9
13,CN(Cc1cc(F)ccc1C#N)CC(C)(CO)CO,55.36
14,CC(C)c1nc(C2CCCN(C(=O)CCCn3cncn3)C2)no1 (stereo not drawn),-45.72
15,Cc1cc(S(=O)(=O)Nc2cccc(I)c2)sc1C(=O)O,-21.72
16,Cc1csc(CCNC(=O)c2cc3c(nc2O)CCC(C)C3)n1 (stereo not drawn),-46.57
17,CSc1ccc(C)c(C(=O)N2CCCC(n3cncn3)C2)c1 (stereo not drawn),-1.88
18,CCC(=O)N1CCc2nc(N3CCOCC3)nc(N(C)C)c2CC1,54.62
19,Fc1cccc(N2CCc3ncnc(N4CCOCC4)c3CC2)c1,-7.49
20,Cn1cc(C(=O)N2CCN(Cc3cscn3)CC2)ccc1=O,-15.08
